Bioassay records as filed in PubChem.
Shown are actives, neighbours in structure and some others; about 3% of the full set was active somewhere.
Chronic BCR inh: blocks chronic active B-cell receptor signaling; ABC-DLBCL IkBa-CBG/CBR reporter, luminescence ratio, 4 h; Potency, µM (highest dose often 46.1 µM), for inactives: at the highest dose activity change, negative = inhibition, actives largely listed as inhibitors; hit rate 0.05% among 340,000; AID 493014; active = well fitted inhibition curve with a large enough effect in the signal ratio, with a control signal flat, not every such curve was filed as active; inconclusive = small, poorly fitted or top-dose-only effect, or effect the other way, or a change in a side signal; the % refers to the signal ratio;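 also: potency is read from the fitted curve at half-maximal effect; plate controls were basal doxycycline-induced cells for no effect and cells given 10 µM MG132 for full effect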
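TMD8 ABC-DLBCL cells carrying doxycycline-inducible green luciferase fused to IkappaBalpha plus unfused red luciferase were exposed to compounds (up to 46 uM) for 4 hrs at 37C. Activity came from the overlap-corrected green/red luminescence ratio.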
hERG WT inh: inhibitors of human wildtype KCNH2 potassium channel; activity change, % at 1.84 µM; hit rate 0.37% among 340,000; Q12809; U2OS, BacMam KCNH2, thallium flux FluxOr; active compounds read low;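 active = maximum activity change below -70%; inconclusive = maximum activity change between -70% and -50%; inactive = maximum activity change above -50%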; also: % is scaled to controls: 0 for no effect and ±100 for the full control effect
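U2OS cells transduced with wild-type KCNH2 virus are loaded with FluxOr dye for 45 min, and thallium flux is measured in kinetic reads before and after stimulation buffer. Rate constants are normalized to DMSO controls.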
ALOX12 inh: inhibitors of human 12S-lipoxygenase ALOX12 | hit rate 1.1% among 580,000 | purified 12hLO, xylenol orange hydroperoxide absorbance | Potency, µM (doses to about 108 µM), without a hit: at the top dose activity change, negative = inhibition, hits mostly inhibitors | P18054; active = well fitted inhibition curve with a large enough effect; inconclusive = small, poorly fitted or top-dose-only effect, or another doubt; inactive = no such curve, though single readings can be large or run the other way; also: potency is read from the fitted curve at half-maximal effect; % is scaled to controls: 0 for no effect and ±100 for the full control effect
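Purified human 12hLO at 150 nM in 25 mM Hepes, 0.01% Triton X-100, pH 7.0, preincubated 15 min at room temperature with compound. Reaction started with 40 uM arachidonic acid, 30 min at room temperature. Hydroperoxide measured by Fe-xylenol orange, 573/405 nm absorbance ratio.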
ClpP mod: qHTS Assay for Activators of ClpP. purified B. subtilis ClpP, FRET peptide cleavage, 20 min. Potency, µM (series often up to 57.5 µM), for the others: at the highest dose activity change, negative = active. ATP-dependent Clp protease proteolytic subunit (Bacillus subtilis (strain 168)), P80244. hit rate 1.9% among 340,000; active = well fitted falling curve with a large enough effect; inconclusive = small, poorly fitted or top-dose-only effect; inactive = no such curve, though single readings can be large or run the other way; also: potency is read from the fitted curve at half-maximal effect; the source files actives as falling curves though it sought activators and does not explain the sign; nearly all actives have a fitted effect of over 65% in size
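Buffer: 100 mM Tris/HCl pH8, 100 mM KCl, 0.05% low protease BSA, 2.5% glycerol, 0.01% Tween-20. ClpP 10 microg/mL final; 20 min RT; delta FRET normalized to ADEP and DMSO controls.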
LDHA inh: LDHA (human) enzyme inhibition. P00338. purified LDHA, NADH/diaphorase-resazurin fluorescence; active compounds read low. activity change, % (values are at about 110 or 230 µM). hit rate 0.15% among 480,000. AID 1347041; in the data active = activity change below about -30%; inconclusive = mostly about -25% to -30%;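 also: plate controls were DMSO wells for no effect and wells without enzyme for full effect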
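Resorufin fluorescence (ex540/em590), read at 0 and 20 min after diaphorase/resazurin addition, reports the NADH left after a 5 min room-temperature reaction of 2 nM human LDH5 with 0.06 mM NADH and 0.2 mM pyruvate.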
KCNH2 3.1 inh: KCNH2 3.1 (human) potassium channel inhibition; AID 720553; activity change, % (tested at about 1.8 µM); U2OS KCNH2 3.1, thallium flux FluxOr; active compounds read low; hit rate 0.95% among 340,000;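 active = maximum activity change below -70%; inconclusive = maximum activity change from -70% to -50%; inactive = maximum activity change above -50%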;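 also: thallium influx rate constant from kinetic fluorescence after stimulation buffer; % is scaled to controls: 0 for no effect and ±100 for the full control effect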
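FluxOr-based Tl+ influx in U2OS cells transduced with KCNH2 3.1 virus; rate constants normalized to DMSO controls.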
Active calls of the source: *.

Screening CC(C)C[C@H]1CN=C(Nc2ccccc2)N1CC1CCC(C)CC1 (stereo not given in full) returned Chronic BCR inh inconclusive, hERG WT inh 12, ClpP mod 1%, LDHA inh -4 and KCNH2 3.1 inh -83*.
`O=C(NC(=S)NCc1ccccc1Cl)c1cccs1` gave Chronic BCR inh 6%, hERG WT inh -10, ALOX12 inh 16µM*, ClpP mod 1%, LDHA inh -5 and KCNH2 3.1 inh 2.
`COC(=O)c1ccc(CN2CCC(n3nccc3NC(=O)C3CC3)CC2)cc1` gave Chronic BCR inh -4%, hERG WT inh 25, ALOX12 inh 0%, ClpP mod -1%, LDHA inh -6 and KCNH2 3.1 inh 8.
`COC(=O)C1=C(C)N(Cc2ccc(Br)cc2)C(=S)NC1c1cccc(Br)c1` (stereo not given) gave ALOX12 inh 40µM*.
Screening CCN(C(=O)c1ccc(=O)[nH]c1)c1c(N)n(Cc2ccccc2)c(=O)[nH]c1=O returned Chronic BCR inh 0%, hERG WT inh 7, ALOX12 inh 186%, ClpP mod -3%, LDHA inh -13 and KCNH2 3.1 inh -5.
For COC(=O)c1ccc(C(=O)NCC2(c3ccccc3)CC2)cc1 the results were ALOX12 inh inconclusive and LDHA inh 4.
Screening O=C(c1ccc2nc3ccc(Cl)cc3c(=O)n2c1)N1CCOCC1 returned Chronic BCR inh -6%, hERG WT inh -9, ALOX12 inh -24%, ClpP mod 16µM*, LDHA inh -6 and KCNH2 3.1 inh -2.
`CC(Oc1ccccc1)C(=O)N1CCC2(CC1)CC(=O)c1ccccc1O2` (stereo not given) gave Chronic BCR inh 9%, hERG WT inh 24, ALOX12 inh 2%, ClpP mod 25µM*, LDHA inh -13 and KCNH2 3.1 inh -8.
For Cc1c(C(=O)NC2CCS(=O)(=O)C2)oc2ccccc12 (stereo not given) the results were Chronic BCR inh 10%, hERG WT inh -6, ALOX12 inh 11%, ClpP mod 1%, LDHA inh -1 and KCNH2 3.1 inh 3.
`COC(=O)c1ccccc1NC(=O)c1cn(-c2ccc(C)c(C)c2)c(=O)c2ccccc12` gave Chronic BCR inh 0%, hERG WT inh -3, ALOX12 inh -14%, ClpP mod inconclusive, LDHA inh -4 and KCNH2 3.1 inh -5.
O=C(O)CCC(=O)Nc1ccccc1C(=O)NCCc1ccccc1 was read as Chronic BCR inh 2%, hERG WT inh 3, ALOX12 inh -5%, ClpP mod 14µM*, LDHA inh -12 and KCNH2 3.1 inh 16.
`Cc1cc(C(=O)N2CCCCCCNC(=O)CC2)nn1C` gave ALOX12 inh 13%.
For Cc1nc2ccc(NC(=O)N3CCSCC3)cc2nc1C the results were Chronic BCR inh inconclusive, hERG WT inh -10, ALOX12 inh -27%, ClpP mod 25µM*, LDHA inh 16 and KCNH2 3.1 inh 2.
S=C(NCc1ccco1)NCc1ccco1 was read as hERG WT inh 13, ALOX12 inh 32µM*, ClpP mod -1%, LDHA inh -5 and KCNH2 3.1 inh 14.
For CCOC(=O)C(=O)N=Nc1c(O)[nH]c2ccccc12 the results were Chronic BCR inh -5%, hERG WT inh 1, ALOX12 inh 9%, ClpP mod 22µM*, LDHA inh -6 and KCNH2 3.1 inh -24.
COC(=O)c1cccc(-c2ccc(C=O)o2)c1 was read as ALOX12 inh inconclusive and LDHA inh -2.
Screening CCCC12CN(C(=O)c3ccccc3)CC(CCC)(CN(C(=O)c3ccccc3)C1)C2=O returned ALOX12 inh inconclusive and LDHA inh 5.
Screening CCOc1ccc2c(-c3cc4cccc(OCC)c4oc3=O)cc(=O)oc2c1 returned ALOX12 inh -6% and LDHA inh 13.
Screening CC(C)(C)NC(=O)C[C@@H]1CCNC[C@@H]1Cc1cc(-c2ccc(C(C)(C)C)cc2)on1 returned ALOX12 inh 35µM*.
For OC(COc1ccccc1F)CN1CCC(Cc2ccccc2)CC1 (stereo not given) the results were Chronic BCR inh -3%, hERG WT inh -21, ALOX12 inh 0%, ClpP mod -1%, LDHA inh -4 and KCNH2 3.1 inh inconclusive.
COc1ccc(-c2cc(-c3cccc(OC)c3OC)cn3cncc23)cc1 was read as ALOX12 inh 71µM*.
C/C(=N\Nc1ccccc1Br)c1ccc(-c2ccccc2)cc1 was read as ALOX12 inh 0.71µM* and LDHA inh 5.
`Cc1cc(Cl)ccc1OCCCc1n[nH]c(=S)n1Cc1ccccc1` gave ALOX12 inh 16µM* and LDHA inh -3.
CCOC(=O)C1(Cc2cccc(OC)c2)CCNCC1 was read as ALOX12 inh 8%.
`CC(CCc1ccccc1)NC(=O)C(=O)NCCO` (stereo not given) gave Chronic BCR inh -3%, hERG WT inh 8, ALOX12 inh -3%, ClpP mod -2%, LDHA inh -18 and KCNH2 3.1 inh -78*.
`O=C(NCC(c1ccccc1)N1CCOCC1)c1cc(-c2cccs2)on1` (stereo not given) gave ALOX12 inh -6% and LDHA inh -32*.
Cc1cc(C)c(CCNC(=O)NNc2nc(C)cc(C)n2)c(C)c1 was read as ALOX12 inh inconclusive and LDHA inh -18.
`CCOC(=O)C1(CCOc2ccccc2)CCN(Cc2ccc(C(=O)OC)cc2)CC1` gave Chronic BCR inh -10%, hERG WT inh 8, ALOX12 inh -20%, ClpP mod -1%, LDHA inh 0 and KCNH2 3.1 inh -88*.
For CCOc1ccc(C(=O)Nc2ccc(NC(=O)c3ccco3)c(Cl)c2)cc1Cl the results were Chronic BCR inh 22%, hERG WT inh 2, ALOX12 inh 240%, ClpP mod -29%, LDHA inh -5 and KCNH2 3.1 inh -72*.
`COCCn1c(=O)[nH]c2cc(C(=O)Nc3cc(OC)c(OC)c(OC)c3)ccc2c1=O` gave Chronic BCR inh 18%, hERG WT inh 1, ALOX12 inh -9%, LDHA inh -2 and KCNH2 3.1 inh 10.
